For 6 molecules, outcome and AC50 results are on record in PubChem BioAssay (EPA / NIEHS).

Read-out in assay [1]: C-C motif chemokine 2 (Homo sapiens) (UniProt P13500)
Kind of assay: BSK_KF3CT_MCP1: BioMAP Diversity Plus: KF3CT Assay for Monocyte Chemoattractant Protein 1 (MCP1/CCL2) Biomarker Activity (AID 2283073). The settings on record: primary human keratinocytes with fibroblasts; actives raise or lower the signal. The method, boiled down:
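ELISA readout of MCP-1 after 24 h chemical dosing of a human skin primary co-culture of keratinocytes and foreskin fibroblasts. Activity was fitted in both directions against DMSO.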

Read-out in assay [2]: urokinase plasminogen activator (uPA), PLAU (gene 5328)
Kind of assay: BSK_KF3CT_uPA: BioMAP Diversity Plus: KF3CT Assay for urokinase plasminogen activator (uPA) Biomarker Activity (AID 2283075). The settings on record: primary human keratinocytes with fibroblasts; actives raise or lower the signal. The method, boiled down: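 Primary human keratinocyte/foreskin fibroblast co-culture exposed to chemical; uPA measured by ELISA at 24 h. Bidirectional fit versus DMSO, with parallel SRB total-protein staining for cytotoxicity.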

Read-out in assay [3]: CD40, CD40 (gene 958)
Put plainly: BSK_LPS_CD40: BioMAP Diversity Plus: LPS Assay for CD40 Biomarker Activity (AID 2283076). The settings on record: primary human HUVEC with PBMC; actives raise or lower the signal. Put shortly:
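Cells were dosed, incubated 24 h, then assayed for CD40 by ELISA. Gain or loss of signal was analysed relative to DMSO controls. The culture paired human umbilical vein endothelium with peripheral blood mononuclear cells.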

Read-out in assay [4]: E-selectin (Homo sapiens) (UniProt P16581)
Kind of assay: BSK_LPS_Eselectin: BioMAP Diversity Plus: LPS Assay for Eselectin Biomarker Activity (AID 2283077). Particulars: primary human HUVEC with PBMC; actives raise or lower the signal. Put shortly: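 Primary human vascular co-culture (endothelium plus PBMC) was dosed with chemical, then E-selectin quantified by ELISA at 24 h. Endpoint values derive from bidirectional curve fitting relative to DMSO.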

Read-out in assay [5]: Interleukin-8 (IL8), CXCL8 (gene 3576)
Put plainly: BSK_LPS_IL8: BioMAP Diversity Plus: LPS Assay for Interleukin-8 (IL8) Biomarker Activity (AID 2283078). The settings on record: primary human HUVEC with PBMC; actives raise or lower the signal. The method, boiled down:
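Readout is IL-8 by ELISA, taken 24 h after compounds were added to LPS-stimulated endothelial/PBMC co-cultures. Both increases and decreases relative to DMSO control were scored through bidirectional fitting.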

A short description of assay [6]: BSK_LPS_SRB: Viability Assessment in the BioMAP Diversity Plus: LPS Assay (AID 2283079).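 Also: total protein by sulforhodamine B absorbance as a cytotoxicity measure; measured one day after compound addition.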 The settings on record: primary human HUVEC with PBMC. Put shortly: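 Readout is SRB absorbance at 560 nm (0.1% stain, TCA-fixed parallel cultures) as a total-protein cytotoxicity measure. Cells: primary human umbilical vein endothelium plus peripheral blood mononuclear cells, 24 h after chemical exposure; DMSO served as baseline.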

Read-out in assay [7]: Interleukin-1 alpha (IL1a), IL1A (gene 3552)
Kind of assay: BSK_LPS_IL1a: BioMAP Diversity Plus: LPS Assay for Interleukin-1 alpha (IL1a) Biomarker Activity (AID 2283080). Particulars: primary human HUVEC with PBMC; actives raise or lower the signal. Put shortly: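 ELISA read-out of IL-1 alpha from a human primary vascular co-culture (endothelium plus PBMC) under LPS, sampled 24 hours post-dosing. Activity was fitted in both directions relative to DMSO controls.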

Read-out in assay [8]: Monocyte Chemoattractant Protein-1 (MCP1), CCL2 (gene 6347)
Kind of assay: BSK_LPS_MCP1: BioMAP Diversity Plus: LPS Assay for Monocyte Chemoattractant Protein-1 (MCP1) Biomarker Activity (AID 2283081). The settings on record: primary human HUVEC with PBMC; actives raise or lower the signal. Put shortly: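 Human endothelial–PBMC co-cultures were dosed with chemical, then LPS-driven MCP-1 levels were quantified by ELISA at 24 h. Activity in either direction was fitted versus DMSO negative control.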

The nature of assay [9]: BSK_LPS_PGE2: BioMAP Diversity Plus: LPS Assay for Prostaglandin E2 (PGE2) Biomarker Activity (AID 2283082). The settings on record: primary human HUVEC with PBMC; actives raise or lower the signal. Put shortly:
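HUVEC plus PBMC co-culture stimulated with LPS; secreted PGE2 quantified by ELISA 24 h after chemical dosing. Activity fitted bidirectionally against DMSO as negative control and baseline; parallel SRB total-protein staining served as cytotoxicity check.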

Read-out in assay [10]: Macrophage colony-stimulating factor (MCSF), CSF1 (gene 1435)
Put plainly: BSK_LPS_MCSF: BioMAP Diversity Plus: LPS Assay for Macrophage colony-stimulating factor (MCSF) Biomarker Activity (AID 2283083). The settings on record: primary human HUVEC with PBMC; actives raise or lower the signal. Put shortly: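 ELISA readout of M-CSF after 24 h compound exposure in a human endothelial/PBMC co-culture. Activity, in either direction, is fitted relative to DMSO vehicle.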

Read-out in assay [11]: Tissue Factor, F3 (gene 2152)
Kind of assay: BSK_LPS_TissueFactor: BioMAP Diversity Plus: LPS Assay for Tissue Factor Biomarker Activity (AID 2283084). The settings on record: primary human HUVEC with PBMC; actives raise or lower the signal. Put shortly: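 ELISA signal for cell-surface Tissue Factor (CD142) was read 24 h after compound dosing of an LPS-stimulated human endothelial–PBMC primary co-culture. Gain or loss of signal was scored relative to DMSO.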

Read-out in assay [12]: Vascular cell adhesion molecule 1 (VCAM1), VCAM1 (gene 7412)
Put plainly: BSK_LPS_VCAM1: BioMAP Diversity Plus: LPS Assay for Vascular cell adhesion molecule 1 (VCAM1) Biomarker Activity (AID 2283086). The settings on record: primary human HUVEC with PBMC; actives raise or lower the signal. Put shortly: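 Human umbilical vein endothelial cells co-cultured with peripheral blood mononuclear cells under LPS stimulation were exposed to test chemical for 24 h. VCAM-1 levels were then measured by ELISA, with bidirectional curve fitting relative to DMSO as negative control and baseline.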

Read-out in the next assay: CD38, CD38 (gene 952)
Kind of assay: BSK_SAg_CD38: BioMAP Diversity Plus: SAg Assay for CD38 Biomarker Activity (AID 2283087). The settings on record: primary human HUVEC with PBMC; actives raise or lower the signal. The method, boiled down:
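Fluorescence ELISA of cell-surface CD38 served as the read-out, with either increase or decrease fitted against DMSO controls. Cells were a human umbilical vein endothelium plus PBMC co-culture under SEB/TSST-1 stimulation, measured 24 h after dosing.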

Read-out in assay [13]: CD40, CD40 (gene 958)
Kind of assay: BSK_SAg_CD40: BioMAP Diversity Plus: SAg Assay for CD40 Biomarker Activity (AID 2283088). Particulars: primary human HUVEC with PBMC; actives raise or lower the signal. Put shortly: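 Compounds were dosed onto a human primary endothelial–PBMC co-culture, and after 24 h CD40 was quantified by ELISA using a fluorescence signal. Activity in either direction was fitted relative to DMSO.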

Read-out in the next assay: CD69, CD69 (gene 969)
Put plainly: BSK_SAg_CD69: BioMAP Diversity Plus: SAg Assay for CD69 Biomarker Activity (AID 2283089). Particulars: primary human HUVEC with PBMC; actives raise or lower the signal. Put shortly: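 HUVEC co-cultured with PBMC were dosed with chemical, and CD69 was measured by ELISA with fluorescence read-out 24 h later. Bidirectional curve fitting used DMSO as negative control and activity baseline.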

Read-out in assay [14]: Monocyte Chemoattractant Protein-1 (MCP1), CCL2 (gene 6347)
Kind of assay: BSK_SAg_MCP1: BioMAP Diversity Plus: SAg Assay for Monocyte Chemoattractant Protein-1 (MCP1) Biomarker Activity (AID 2283090). The settings on record: primary human HUVEC with PBMC; actives raise or lower the signal. The method, boiled down: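 MCP-1 levels in the endothelial–PBMC SAg co-culture were quantified by ELISA at 24 h post-dosing; both increases and decreases versus DMSO scored. Cytotoxicity monitored by SRB total protein in parallel cultures.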

Read-out in assay [15]: E-selectin (Homo sapiens) (UniProt P16581)
Put plainly: BSK_SAg_Eselectin: BioMAP Diversity Plus: SAg Assay for Eselectin Biomarker Activity (AID 2283091). Particulars: primary human HUVEC with PBMC; actives raise or lower the signal. The method, boiled down: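 Co-culture: HUVEC + PBMC. Dose compound; 24 h. ELISA for E-selectin. Bidirectional fit vs DMSO.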

Read-out in assay [16]: Monokine induced gamma interferon (MIG), CXCL9 (gene 4283)
Kind of assay: BSK_SAg_MIG: BioMAP Diversity Plus: SAg Assay for Monokine induced gamma interferon (MIG) Biomarker Activity (AID 2283092). The settings on record: primary human HUVEC with PBMC; actives raise or lower the signal. The method, boiled down:
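HUVEC plus human PBMC co-culture, chemicals dosed and MIG (CXCL9) quantified by ELISA at 24 h. Bidirectional curve fitting against DMSO as negative control and baseline, so both gain and loss of signal count as activity.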

Read-out in assay [17]: Tumor necrosis factor (Homo sapiens) (UniProt P01375)
Put plainly: BSK_LPS_TNFa: BioMAP Diversity Plus: LPS Assay for Tumour Necrosis Factor alpha (TNFa) Biomarker Activity (AID 2283085). The settings on record: primary human HUVEC with PBMC; actives raise or lower the signal. Put shortly: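 Human umbilical vein endothelial cells co-cultured with PBMC were exposed to test chemical and TNFa measured by ELISA 24 h after dosing. Bidirectional curve fitting was done relative to DMSO as negative control and baseline.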

Activity calls are given as the source filed them. The calls were made as follows: active = hit-call score of the fitted dose curve at least 0.9, where 1 is the maximum; inactive = score below 0.9.

A word on the AC50: it is the midpoint of the concentration-response curve, whichever way the signal moves.

Chain of E-selectin (Homo sapiens) (P16581 whole entry, looked up): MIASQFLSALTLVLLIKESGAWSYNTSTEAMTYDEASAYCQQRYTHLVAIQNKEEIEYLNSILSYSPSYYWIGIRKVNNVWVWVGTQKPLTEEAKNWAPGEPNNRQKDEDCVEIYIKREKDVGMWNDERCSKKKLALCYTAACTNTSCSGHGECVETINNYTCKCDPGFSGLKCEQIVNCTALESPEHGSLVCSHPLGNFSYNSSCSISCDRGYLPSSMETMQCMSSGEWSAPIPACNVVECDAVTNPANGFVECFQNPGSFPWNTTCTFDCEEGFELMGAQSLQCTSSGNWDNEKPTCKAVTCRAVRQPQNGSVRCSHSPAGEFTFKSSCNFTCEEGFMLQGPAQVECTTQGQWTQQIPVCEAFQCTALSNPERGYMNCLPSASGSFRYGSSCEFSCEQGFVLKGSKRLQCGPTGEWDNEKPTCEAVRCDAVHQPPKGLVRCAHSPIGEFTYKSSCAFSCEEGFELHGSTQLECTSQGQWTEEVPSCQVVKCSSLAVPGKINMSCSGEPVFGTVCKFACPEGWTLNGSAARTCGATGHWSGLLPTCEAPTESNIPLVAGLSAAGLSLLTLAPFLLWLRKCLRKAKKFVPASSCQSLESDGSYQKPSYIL
Chain of Tumor necrosis factor (Homo sapiens) (P01375 whole entry, looked up): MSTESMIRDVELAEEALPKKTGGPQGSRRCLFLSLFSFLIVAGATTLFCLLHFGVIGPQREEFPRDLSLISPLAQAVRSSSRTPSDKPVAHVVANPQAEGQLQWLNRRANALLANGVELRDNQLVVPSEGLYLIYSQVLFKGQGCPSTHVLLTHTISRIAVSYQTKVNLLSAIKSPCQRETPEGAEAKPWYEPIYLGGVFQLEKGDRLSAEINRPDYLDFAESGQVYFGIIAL

As to `O=C(CCl)NCO`, the outcome in assay [1] is “inactive”; in assay [2], “inactive”; with CD40, CD40 (gene 958) [3], “inactive”; in assay [4], “inactive”; in [6], “inactive”; in assay [7], “inactive”. Besides, the outcome is “inactive” in assay [8]; “inactive” in [9]; “inactive” in [10]; “inactive” in [11]; “inactive” in assay [12]; “inactive” in the assay with CD38, CD38 (gene 952). Also, the outcome with CD40, CD40 (gene 958) [13] is “inactive”; in the assay with CD69, CD69 (gene 969), “inactive”; in [14], “inactive”; in assay [15], “inactive”; in [16], “inactive”. Also, the AC50 in assay [5] was 62.5 nM (active).

For the molecule `NC(=O)CCl`, the outcome in assay [1] was “inactive”; in assay [2], “inactive”; with CD40, CD40 (gene 958) [3], “inactive”; in [4], “inactive”; in assay [5], “inactive”; in [6], “inactive”. Also, the outcome in [7], in assay [8], in [9], in [10], in assay [11] and in assay [12] was inactive. Further, the outcome was “inactive” with CD38, CD38 (gene 952); “inactive” with CD40, CD40 (gene 958) [13]; “inactive” with CD69, CD69 (gene 969); “inactive” in assay [14]; “inactive” in assay [15]; “inactive” in [16].

With `CCCCN(CCCC)C(=S)[S-].CCCCN(CCCC)C(=S)[S-].[Ni+2]`, the outcome is “inactive” in assay [2]; “inactive” with CD40, CD40 (gene 958) [3]; “inactive” in assay [4]; “inactive” in assay [5]; “inactive” in assay [6]; “inactive” in [7]. Besides, the outcome is “inactive” in assay [8]; “inactive” in [9]; “inactive” in [10]; “inactive” in assay [11]; “inactive” in assay [12]; “inactive” in the assay with CD38, CD38 (gene 952). Further, the outcome was “inactive” in the assay with CD40, CD40 (gene 958) [13]; “inactive” in the assay with CD69, CD69 (gene 969); “inactive” in assay [14]; “inactive” in assay [15]; “inactive” in [16].

Turning to `COCC(=O)N(c1c(C)cccc1C)[C@H](C)C(=O)OC`, the outcome in [1] is “inactive”; in assay [2], “inactive”; in the assay with CD40, CD40 (gene 958) [3], “inactive”; in assay [4] it was “inactive”; in assay [5], “inactive”; in assay [6] it was “inactive”. For the same molecule, the outcome in assay [7], in [8], in assay [9], in assay [10], in [11] and in assay [17] was inactive. The outcome in assay [12] was “inactive”; with CD38, CD38 (gene 952) it was “inactive”; in the assay with CD40, CD40 (gene 958) [13], “inactive”; in the assay with CD69, CD69 (gene 969), “inactive”; in [14], “inactive”; in [15], “inactive”. The result in assay [16] was inactive.

With `Oc1c(Cl)cc(Cl)cc1Cl`, the outcome in [1] was “inactive”; in assay [2] it was “inactive”; with CD40, CD40 (gene 958) [3], “inactive”; in [4], “inactive”; in [5], “inactive”; in [6], “inactive”. The outcome in [7], in [8], in assay [9], in assay [10], in assay [11] and in assay [12] was inactive. Further, the outcome in the assay with CD38, CD38 (gene 952) is “inactive”; in the assay with CD69, CD69 (gene 969), “inactive”; in assay [14], “inactive”; in assay [15], “inactive”; in [16], “inactive”. In addition, the AC50 with CD40, CD40 (gene 958) [13] was 13.3 µM (active).

For the molecule `COc1ccccc1N`, the outcome in assay [1] was “inactive”; in assay [2], “inactive”; in the assay with CD40, CD40 (gene 958) [3] it was “inactive”; in assay [4] it was “inactive”; in [5], “inactive”; in [6], “inactive”. Further, the result in assay [7], in [8], in assay [9], in assay [10], in [11] and in assay [12] was inactive. Also, the outcome with CD38, CD38 (gene 952) is “inactive”; in the assay with CD40, CD40 (gene 958) [13], “inactive”; in the assay with CD69, CD69 (gene 969), “inactive”; in [14] it was “inactive”; in [15], “inactive”; in assay [16] it was “inactive”.
